In the supplement of paper PMC4840960:
Counter-ions that a name gives are not always drawn. ± gives the standard deviation of the averaged measurements.

These compounds were tested on E18 rat cortical neuron-glia co-culture (assay: fiber score / MBP score (myelination specific beyond OL differentiation) (ratio); higher = more myelination-specific MBP alignment). Conditions: 1 µM; treatment time: 8 days (DIV5-DIV13).
Procedure, shortened: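 Fiber score divided by MBP score is the read-out; fiber score is continuous MBP fiber length per Olig2+ nucleus, and MBP score is thresholded MBP area × intensity per Olig2+ nucleus. Primary E18 rat cortical co-cultures were dissociated with papain and seeded at 20,000 cells/well on poly-d-lysine/laminin 96-well plates. Library compounds at 1 or 5 µM were given in myelination medium from DIV5 to DIV13, after which cells were fixed in 4 % paraformaldehyde, immunostained for MBP and Olig2 with DAPI, and imaged in four 10X fields per well in duplicate wells.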

| SMILES | fiber score / MBP score |
| --- | --- |
| CC(C)(O)[C@@H]1[C@H]2OC(=O)[C@@H]1[C@]1(O)C[C@H]3O[C@]34C(=O)O[C@H]2[C@]14C [Picrotin] | 0.632 |
| COc1ccc(C(CN(C)C)C2(O)CCCCC2)cc1 (stereo not given) [Venlafaxine] | 0.576 |
| CCOC(=O)c1cncn1[C@H](C)c1ccccc1 [Etomidate] | 0.772 ± 0.06 |
| COc1cccc(C2(O)CCCCC2CN(C)C)c1 (stereo not given) [Tramadol] | 0.793 |
| c1ccc(Cn2ccnc2)cc1 [1-Benzylimidazole] | 0.664 |
| O=C1CN=C(c2ccccc2)c2cc([N+](=O)[O-])ccc2N1 [Nitrazepam] | 0.887 |
| CCCC(C)(COC(N)=O)COC(=O)NC(C)C (stereo not given) [Carisoprodol] | 0.713 |
| CN1[C@@H]2C[C@@H](OC(=O)[C@H](CO)c3ccccc3)C[C@H]1[C@@H]1O[C@@H]12 [Scopolamine hydrobromide] | 0.649 |
| Oc1cc2c(cc1O)[C@H]1c3ccccc3CN[C@@H]1CC2 (racemic) [Dihydrexidine] | 1.05 |
| N=C(NCc1ccc(Cl)cc1)SCCCc1c[nH]cn1 [Clobenpropit] | 0.723 |
| O=C1CC[C@@]2(O)[C@H]3Cc4ccc(O)c5c4[C@@]2(CCN3CC2CC2)[C@H]1O5 [Naltrexone] | 1.3 |
| COc1cc(N)c(Cl)cc1C(=O)NC1CN2CCC1CC2 (stereo not given) [Zacopride] | 0.703 |
| c1cncc([C@@H]2CCCN2)c1 [Nornicotine] | 0.765 |
| CCCN1C[C@H](CSC)C[C@@H]2c3cccc4[nH]cc(c34)C[C@H]21 [Pergolide] | 0.689 |
| CN1CC[C@@H](c2ccc(F)cc2)[C@H](COc2ccc3c(c2)OCO3)C1 [N-Methylparoxetine] | 0.423 |
